# According to article PMC9911399, “Two distinct binding modes provide the RNA-binding protein RbFox with extraordinary sequence specificity”:
# Substitutions are numbered along the chain they refer to; changes in the protein carry UniProt numbers. Over roughly 16,000 sequences, “ka relative to ugcaugu” has its median near 0.096; the highest 2% begin near 0.35. Shown is part of a subset that was picked to be rich in the highest values.
# T1: RBFOX1 RRM RbFoxmut (Fox-RRM*) (Homo sapiens, UniProt Q9NWB1 109-208, R118D;E147R;N151S;E152T)
# T1 sequence: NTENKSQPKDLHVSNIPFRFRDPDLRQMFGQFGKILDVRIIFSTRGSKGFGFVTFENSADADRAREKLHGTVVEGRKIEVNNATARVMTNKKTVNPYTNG
# B1: UCUGGCC (DNA:RNA)
# RNA: GGGAGACCGGAAUUCAGAUUGUCCUCUGGCCUUAAAUCCCGUCGUAGCCACCA
# DNA 1: CAATCTGAATTCCGGTCTCCC
# DNA 2: TGGTGGCTACGACGGGATT
# B2: UGGAUUC (DNA:RNA)
# RNA: B1 RNA with C26G, U27G, G28A, G29U, C30U
# DNA 1: CAATCTGAATTCCGGTCTCCC
# DNA 2: TGGTGGCTACGACGGGATT
# B3: UGGAUUG (DNA:RNA)
# RNA: B1 RNA with C26G, U27G, G28A, G29U, C30U, C31G
# DNA 1: CAATCTGAATTCCGGTCTCCC
# DNA 2: TGGTGGCTACGACGGGATT
# B4: UGGAGUC (DNA:RNA)
# RNA: B1 RNA with C26G, U27G, G28A, C30U
# DNA 1: CAATCTGAATTCCGGTCTCCC
# DNA 2: TGGTGGCTACGACGGGATT
# B5: UGGACUC (DNA:RNA)
# RNA: B1 RNA with C26G, U27G, G28A, G29C, C30U
# DNA 1: CAATCTGAATTCCGGTCTCCC
# DNA 2: TGGTGGCTACGACGGGATT
# B6: UGGAGAA (DNA:RNA)
# RNA: B1 RNA with C26G, U27G, G28A, C30A, C31A
# DNA 1: CAATCTGAATTCCGGTCTCCC
# DNA 2: TGGTGGCTACGACGGGATT
# B7: UGGAAUC (DNA:RNA)
# RNA: B1 RNA with C26G, U27G, G28A, G29A, C30U
# DNA 1: CAATCTGAATTCCGGTCTCCC
# DNA 2: TGGTGGCTACGACGGGATT
# B8: UCCUGGA (DNA:RNA)
# RNA: B1 RNA with U27C, G28U, C30G, C31A
# DNA 1: CAATCTGAATTCCGGTCTCCC
# DNA 2: TGGTGGCTACGACGGGATT
# B9: UGGGAUC (DNA:RNA)
# RNA: B1 RNA with C26G, U27G, G29A, C30U
# DNA 1: CAATCTGAATTCCGGTCTCCC
# DNA 2: TGGTGGCTACGACGGGATT
# B10: CUGGAUC (DNA:RNA)
# RNA: B1 RNA with U25C, C26U, U27G, G29A, C30U
# DNA 1: CAATCTGAATTCCGGTCTCCC
# DNA 2: TGGTGGCTACGACGGGATT
# B11: UGGAGAU (DNA:RNA)
# RNA: B1 RNA with C26G, U27G, G28A, C30A, C31U
# DNA 1: CAATCTGAATTCCGGTCTCCC
# DNA 2: TGGTGGCTACGACGGGATT
# B12: UGGAUCU (DNA:RNA)
# RNA: B1 RNA with C26G, U27G, G28A, G29U, C31U
# DNA 1: CAATCTGAATTCCGGTCTCCC
# DNA 2: TGGTGGCTACGACGGGATT
# B13: UGGAAUG (DNA:RNA)
# RNA: B1 RNA with C26G, U27G, G28A, G29A, C30U, C31G
# DNA 1: CAATCTGAATTCCGGTCTCCC
# DNA 2: TGGTGGCTACGACGGGATT
# B14: CCAGUUC (DNA:RNA)
# RNA: B1 RNA with U25C, U27A, G29U, C30U
# DNA 1: CAATCTGAATTCCGGTCTCCC
# DNA 2: TGGTGGCTACGACGGGATT
# B15: UCAGAGG (DNA:RNA)
# RNA: B1 RNA with U27A, G29A, C30G, C31G
# DNA 1: CAATCTGAATTCCGGTCTCCC
# DNA 2: TGGTGGCTACGACGGGATT
# B16: CCAUUUC (DNA:RNA)
# RNA: B1 RNA with U25C, U27A, G28U, G29U, C30U
# DNA 1: CAATCTGAATTCCGGTCTCCC
# DNA 2: TGGTGGCTACGACGGGATT
# B17: UGAUAGC (DNA:RNA)
# RNA: B1 RNA with C26G, U27A, G28U, G29A, C30G
# DNA 1: CAATCTGAATTCCGGTCTCCC
# DNA 2: TGGTGGCTACGACGGGATT
# B18: UAUAGUG (DNA:RNA)
# RNA: B1 RNA with C26A, G28A, C30U, C31G
# DNA 1: CAATCTGAATTCCGGTCTCCC
# DNA 2: TGGTGGCTACGACGGGATT
# B19: AGUGAUA (DNA:RNA)
# RNA: B1 RNA with U25A, C26G, G29A, C30U, C31A
# DNA 1: CAATCTGAATTCCGGTCTCCC
# DNA 2: TGGTGGCTACGACGGGATT
# B20: UAGGGUG (DNA:RNA)
# RNA: B1 RNA with C26A, U27G, C30U, C31G
# DNA 1: CAATCTGAATTCCGGTCTCCC
# DNA 2: TGGTGGCTACGACGGGATT
# B21: UCCACGA (DNA:RNA)
# RNA: B1 RNA with U27C, G28A, G29C, C30G, C31A
# DNA 1: CAATCTGAATTCCGGTCTCCC
# DNA 2: TGGTGGCTACGACGGGATT
# B22: CGAGCCU (DNA:RNA)
# RNA: B1 RNA with U25C, C26G, U27A, G29C, C31U
# DNA 1: CAATCTGAATTCCGGTCTCCC
# DNA 2: TGGTGGCTACGACGGGATT
# B23: UGGAUGA (DNA:RNA)
# RNA: B1 RNA with C26G, U27G, G28A, G29U, C30G, C31A
# DNA 1: CAATCTGAATTCCGGTCTCCC
# DNA 2: TGGTGGCTACGACGGGATT
# B24: CGGAUGA (DNA:RNA)
# RNA: GGGAGACCGGAAUUCAGAUUGUCCCGGAUGAUUAAAUCCCGUCGUAGCCACCA
# DNA 1: CAATCTGAATTCCGGTCTCCC
# DNA 2: TGGTGGCTACGACGGGATT
# B25: UGAUGGA (DNA:RNA)
# RNA: B24 RNA with C25U, G27A, A28U, U29G
# DNA 1: CAATCTGAATTCCGGTCTCCC
# DNA 2: TGGTGGCTACGACGGGATT
# B26: GGGUGGA (DNA:RNA)
# RNA: B24 RNA with C25G, A28U, U29G
# DNA 1: CAATCTGAATTCCGGTCTCCC
# DNA 2: TGGTGGCTACGACGGGATT
# B27: AAAUCUG (DNA:RNA)
# RNA: GGGAGACCGGAAUUCAGAUUGUCCAAAUCUGUUAAAUCCCGUCGUAGCCACCA
# DNA 1: CAATCTGAATTCCGGTCTCCC
# DNA 2: TGGTGGCTACGACGGGATT
# B28: UCACACA (DNA:RNA)
# RNA: B1 RNA with U27A, G28C, G29A, C31A
# DNA 1: CAATCTGAATTCCGGTCTCCC
# DNA 2: TGGTGGCTACGACGGGATT
# Target: T1, RBFOX1 RRM RbFoxmut (Fox-RRM*)
# Experiment: EMSA; HiTS-Eq, 1 nM pool, 10 min; buffer printed only for the single-RNA assays: 10 mM Tris pH 7.5, 150 mM NaCl, 3.4 mM EDTA, 0.001% NP-40, 30 C
# Conditions: tags: His6 N-terminal (pET28a); label: 5' 32P
# Summary of the method: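 A pool of RNA with 7 randomized nucleotides, 5′-radiolabelled and with DNA-annealed flanks, was equilibrated at 1 nM for 10 min in 50 µL with purified RbFox RRM, wild type or mutant, across increasing protein concentrations. Free RNA was separated by 8% native PAGE, excised, reverse-transcribed, barcoded by PCR and sequenced. Relative association constants were obtained from read-count changes of each RNA species versus the control reaction and normalised to the cognate motif.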
row,Binder,binding signal
1,B1,0.161 KA relative to UGCAUGU
2,B2,0.139 KA relative to UGCAUGU
3,B3,0.526 KA relative to UGCAUGU
4,B4,0.18 KA relative to UGCAUGU
5,B5,0.0856 KA relative to UGCAUGU
6,B6,0.0999 KA relative to UGCAUGU
7,B7,0.458 KA relative to UGCAUGU
8,B8,0.0709 KA relative to UGCAUGU
9,B9,0.357 KA relative to UGCAUGU
10,B10,0.274 KA relative to UGCAUGU
11,B11,0.094 KA relative to UGCAUGU
12,B12,0.259 KA relative to UGCAUGU
13,B13,1.66 KA relative to UGCAUGU
14,B14,0.073 KA relative to UGCAUGU
15,B15,0.0974 KA relative to UGCAUGU
16,B16,0.0493 KA relative to UGCAUGU
17,B17,0.0858 KA relative to UGCAUGU
18,B18,0.137 KA relative to UGCAUGU
19,B19,0.133 KA relative to UGCAUGU
20,B20,0.149 KA relative to UGCAUGU
21,B21,0.0743 KA relative to UGCAUGU
22,B22,0.103 KA relative to UGCAUGU
23,B23,0.401 KA relative to UGCAUGU
24,B24,0.235 KA relative to UGCAUGU
25,B25,0.0611 KA relative to UGCAUGU
26,B26,0.0811 KA relative to UGCAUGU
27,B27,0.0533 KA relative to UGCAUGU
28,B28,0.0876 KA relative to UGCAUGU
